Integrin act MD: qHTS for Activators of Integrin-Mediated Alleviation for Muscular Dystrophy; alpha7betagal myoblasts, beta-gal FDG fluorescence, 48 h; Potency, µM (titrated, usually from 38.3 µM), inactives show at the top dose activation, actives largely listed as activators; actives 0.064% (n = 350,000); active means well fitted activation curve with a large enough effect; inconclusive means small, poorly fitted or top-dose-only effect; inactive means no such curve, though single readings can be large or run the other way;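 further: potency means the concentration at half of the fitted maximal effect; 100% = response of the positive control SU9516; nearly all actives have a fitted effect of over 60% in size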
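alpha7betagal+/- myoblasts (passage 13, 250/well) treated 48 h at 37C with compounds at 1:260 dilution of DMSO stock. Lysed, then beta-galactosidase activity read as FDG fluorescence (ex 480/em 540) after 30 min, with pre-read for autofluorescence.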
DRD3 agonist: qHTS of D3 Dopamine Receptor Agonist: qHTS; D(3) dopamine receptor (Homo sapiens), P35462; D3R DiscoveRx beta-arrestin cells, luminescence, 90 min; max activation, %; actives 0.58% (n = 410,000); AID 652048, 2013; in the data active means max activation above about 30%; further: 0% is about no effect
Target sequence (P35462 whole entry, looked up): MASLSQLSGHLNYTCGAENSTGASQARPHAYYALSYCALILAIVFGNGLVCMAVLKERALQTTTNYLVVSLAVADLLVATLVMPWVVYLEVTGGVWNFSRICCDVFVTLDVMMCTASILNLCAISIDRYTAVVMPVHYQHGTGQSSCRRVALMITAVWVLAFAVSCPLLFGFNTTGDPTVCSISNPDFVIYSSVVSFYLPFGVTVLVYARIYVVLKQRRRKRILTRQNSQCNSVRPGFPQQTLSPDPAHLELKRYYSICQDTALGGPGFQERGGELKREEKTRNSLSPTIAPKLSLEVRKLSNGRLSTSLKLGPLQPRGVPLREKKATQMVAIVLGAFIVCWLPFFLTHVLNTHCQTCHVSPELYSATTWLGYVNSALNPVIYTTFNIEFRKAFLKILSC
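Agonist mode: compounds and dopamine controls were applied to plated cells for 90 min at 37 degrees C after an overnight attachment at 1500 cells/well. Luminescent read-out followed 30 - 60 minutes at room temperature with DiscoveRx detection reagent.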
DRD3 antagonist: qHTS of D3 Dopamine Receptor Antagonist: qHTS; D3R cells, DiscoveRx beta-arrestin luminescence, antagonist mode; active compounds read low; max response, negative = inhibition, %; actives 2.5% (n = 360,000); AID 652054, 2013; in the data active means max response below about -50%; inconclusive means no clear call, values can overlap the other calls; further: on the % scale 0 is the no-effect control and ±100 the full control effect
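Cells expressing the human receptor were seeded at 1500 cells/well, incubated overnight at 37 degrees C in 5% CO2, then exposed to library compounds with dopamine controls for 90 minutes at 37 degrees C before luminescent detection.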
* marks the source's active call; other numbers are inactive results; ! = repeats disagree; [ ] = remark or other dose. A selection: hits, their analogues and other compounds. The true share with any hit is near 2.9%.

Screening COc1ccc(CCNC(C)CCc2ccc(OC)cc2)cc1 (stereo not drawn) returned Integrin act MD -35.6%, DRD3 agonist -30.4 and DRD3 antagonist -52.0*.
For CN1CCN(/N=C/c2c(O)n(C)c(=O)n(C)c2=O)CC1 the results were Integrin act MD -0.4%, DRD3 agonist 4.9 and DRD3 antagonist 12.8.
Screening COC(=O)C1=C(c2cccc(OCc3ccccc3)c2)C[C@@H]2CC[C@H]1N2C(=O)NCCc1ccc(F)cc1 returned Integrin act MD -32.4%, DRD3 agonist -30.5 and DRD3 antagonist 0.0.
CN1C(=O)/C(=C\c2ccc(N3CCCCC3)o2)C(=O)NC1=S was read as Integrin act MD -23.1%, DRD3 agonist -5.1 and DRD3 antagonist inconclusive.
For c1ccc(N2[C@@H]3CC[C@H]2c2ccccc2C3)cc1 the results were Integrin act MD 27.1%, DRD3 agonist -1.3 and DRD3 antagonist 13.6.
Screening COC(=O)C1=C(c2ccc(F)cc2F)C[C@@H]2CC[C@H]1N2C(=O)NCc1ccco1 returned Integrin act MD 16.4%, DRD3 agonist 40.7* and DRD3 antagonist inconclusive.
Screening CCOC(=O)[C@]12Cc3ccccc3[C@H]1N(C(C)C)C(=O)c1ccccc12 returned DRD3 agonist -9.9 and DRD3 antagonist inconclusive.
Cc1ccc(S(=O)(=O)c2nc(-c3ccccc3Cl)oc2N(C)C2CCN(C)CC2)cc1 was read as Integrin act MD -56.1%, DRD3 agonist -8.1 and DRD3 antagonist 0.6.
Screening C[N+]1(C)[C@@H]2CC[C@H]1CC(OC(=O)[C@@H](CO)c1ccccc1)C2 (stereo partly drawn) returned Integrin act MD -17.9%, DRD3 agonist -3.1 and DRD3 antagonist -28.1.
For Cc1cccc(CN2CCN(C(=O)Cc3ccccc3)CC2)c1 the results were Integrin act MD 12.2%, DRD3 agonist -8.7 and DRD3 antagonist 1.6.
O=C1NCN(c2ccccc2)C12CCN(C(c1cccc3ccccc13)c1nnnn1C1CCCC1)CC2 (stereo not drawn) was read as DRD3 agonist -14.8 and DRD3 antagonist -1.2.
For CC(C)CNC(=O)c1c(N)n(Cc2ccc3c(c2)OCO3)c2nc3ccccc3nc12 the results were Integrin act MD -66.2%, DRD3 agonist 7.1 and DRD3 antagonist 86.7.
Screening CN(C)c1cccc(CN2CCN(c3ccccc3)CC2)c1 returned DRD3 agonist -12.1 and DRD3 antagonist -85.2*.
`CN(C)CCN=Cc1c(O)n(C2CCCCCC2)c(=O)[nH]c1=O` gave Integrin act MD 1.2%, DRD3 agonist 5.2 and DRD3 antagonist 4.2.
For Cc1cccc(NC(=O)Oc2ccc(Cl)c3cccnc23)c1 the results were Integrin act MD -45.8%, DRD3 agonist -30.0 and DRD3 antagonist -119.8*.
`COC(=O)C1=C(c2c(C)noc2C)C[C@@H]2CC[C@H]1N2C(=O)N1CCCC1` gave Integrin act MD 29.3%, DRD3 agonist 57.8* and DRD3 antagonist 6.4.
For O=c1[nH]c(=O)n(CCC2=CCCCC2)c(O)c1C=Nc1cccc(F)c1 the results were Integrin act MD 25.1%[7.66 µM], DRD3 agonist -1.9 and DRD3 antagonist -21.1.
For C=C1C(=O)OC2CC(C)C3C=CC(=O)C3(C)C(O)C12 (stereo not drawn) the results were Integrin act MD -52.3%, DRD3 agonist -26.2 and DRD3 antagonist -74.8*.
Screening Cc1ccc(N2C(=O)NC(=O)/C(=C\c3cc(C)n(-c4cc(C(=O)O)cc(C(=O)O)c4)c3C)C2=O)cc1 returned Integrin act MD 3.8%, DRD3 agonist -4.4 and DRD3 antagonist -53.5*.
Screening CCC(c1nnnn1-c1ccc2c(c1)OCCO2)N1CCC2(CC1)C(=O)NCN2c1ccccc1 (stereo not drawn) returned DRD3 agonist -6.9 and DRD3 antagonist -50.7*.
Screening C=C1C(=O)O[C@H]2[C@H]1[C@H](OC(=O)CC(=O)O[C@@H]1C[C@@H](C)[C@@H]3C=CC(=O)[C@@]3(C)[C@H]3OC(=O)C(=C)[C@H]13)C[C@@H](C)[C@H]1C=CC(=O)[C@]12C returned Integrin act MD -29.6%, DRD3 agonist -4.8 and DRD3 antagonist -13.1.
Screening COc1ccc2c(c1OC)CN1CCc3cc4c(cc3C1C2)OCO4 (stereo not drawn) returned Integrin act MD 0.0%, DRD3 agonist -1.6 and DRD3 antagonist -105.6*.
`Cn1c(O)c(C=NCCCN2CCCC2=O)c(=O)n(C)c1=O` gave Integrin act MD -26.7%, DRD3 agonist -0.2 and DRD3 antagonist -64.7*.
Screening CC1CCCN(CC(=O)N2CCCc3ccccc32)C1 (stereo not drawn) returned Integrin act MD -6.4%, DRD3 agonist -35.4 and DRD3 antagonist -57.4*.
CC(=O)N1CCC(N2CCCC(C(=O)c3cccc(Cl)c3)C2)CC1 (stereo not drawn) was read as Integrin act MD -0.4%, DRD3 agonist 128.8* and DRD3 antagonist -11.9.
`Cc1ccc(N2C(=O)NC(=O)/C(=C\c3cc(C)n(-c4ccc(C(=O)O)cc4)c3C)C2=O)cc1` gave Integrin act MD 12.8%, DRD3 agonist 2.0 and DRD3 antagonist 18.3.
For O=C(c1ccccc1)c1cn(CC(=O)N2CCCc3ccccc32)c2ccccc12 the results were Integrin act MD 8.9%, DRD3 agonist -1.4 and DRD3 antagonist 19.3.
For COC(=O)C1=C(c2ccc(OCc3ccccc3)cc2)C[C@@H]2CC[C@H]1N2C(=O)NCc1ccc(OC)cc1 the results were Integrin act MD 0.0%, DRD3 agonist -2.6 and DRD3 antagonist inconclusive.
Screening O=C1NCN(c2ccccc2)C12CCN(C(c1cccc3ccccc13)c1nnnn1C1CCCCC1)CC2 (stereo not drawn) returned DRD3 agonist -12.4 and DRD3 antagonist -70.1*.
Screening CN1c2ccc([N+](=O)[O-])cc2CC2(C(=O)NC(=O)N(c3ccc(Br)cc3)C2=O)C1c1ccccc1 (stereo not drawn) returned Integrin act MD 19.6%, DRD3 agonist -5.9 and DRD3 antagonist -50.6*.
Screening CN(C(=O)Oc1ccc(Cl)c2cccnc12)c1ccccc1 returned Integrin act MD 1.2%, DRD3 agonist 3.0 and DRD3 antagonist 6.6.
For CO[C@H]1C=C2CCN(C)[C@H]2C2c3cc4c(cc3C(=O)O[C@@H]21)OCO4 (stereo partly drawn) the results were DRD3 agonist -13.9 and DRD3 antagonist -13.3.
Screening O=C1c2ccccc2C(=O)N1SC1CCCCC1 returned Integrin act MD -63.1%, DRD3 agonist 1.2 and DRD3 antagonist -91.7*.
`O[C@@H]1CCCN2CCc3c([nH]c4ccccc34)[C@H]12` gave Integrin act MD 6.1%, DRD3 agonist -7.6 and DRD3 antagonist 1.5.
`CCOc1ccccc1CN1CCCC(C(=O)c2cc(F)ccc2F)C1` (stereo not drawn) gave Integrin act MD 20.4%, DRD3 agonist -20.4 and DRD3 antagonist -71.8*.
COc1ccc(CC(=O)N(CCN(C)C)CC2CCCN(Cc3ccccc3F)C2)cc1 (stereo not drawn) was read as Integrin act MD -41.0%, DRD3 agonist -9.1 and DRD3 antagonist -5.7.
CC1N=C(c2ccccc2)c2cc(Br)ccc2NC1=O (stereo not drawn) was read as Integrin act MD 35.6%, DRD3 agonist -6.6 and DRD3 antagonist -29.2.

Assay outcomes from PubChem.
